High-throughput results deposited in PubChem by National Center for Advancing Translational Sciences (NCATS).
In the library only some 19% were active in any assay of this set; here they are far more common.
DT40 TDP1 no CPT: qHTS for Inhibitors of human tyrosyl-DNA phosphodiesterase 1 (TDP1): qHTS in cells in absence of CPT. AID 686978, 2013. Potency, µM (top dose mostly 46.2 µM), for inactives: at the highest dose activity change, negative = growth inhibition, actives largely listed as inhibitors. actives 15% (n = 420,000). DT40 Tdp1-/- hTDP1 cells, no CPT, ATP luminescence, 48 h; note: potency is the fitted concentration of half-maximal effect; nearly all actives have a fitted effect of over 55% in size
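Readout: luminescence from CellTiter-Glo after 30 min in the dark at RT. Cells: DT40 Tdp1-/- with stable hTDP1, 400/well. Exposure: compounds alone, ≥48 hr, 37 °C.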
HT1080NT lethal: kills 2HG-producing HT-1080-NT fibrosarcoma cells; HT-1080-NT fibrosarcoma viability, CellTiter-Glo ATP luminescence, 48 h; Potency, µM (series often up to 46.1 µM), inactives show at the top dose activity, negative = less viability, most hits filed as cytotoxic; actives 1.6% (n = 360,000);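 note: NT is the 2HG producing partner of a matched IDH1 knockdown line; potency is the fitted concentration of half-maximal effect; 0% = DMSO-treated cells and -100% = media-only wells without cells; nearly all actives have a fitted effect of over 55% in size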
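Fibrosarcoma NT cells, 750 per well in 5% FBS RPMI, were exposed to compound for 48 hours. Viability: CellTiter-Glo luminescence.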
HT1080 IDH1KD tx: toxicity to HT-1080 IDH1 knockdown cells (counter line). Potency, µM (titrated, usually from 46.1 µM), for the others: top-dose activity, negative = toxicity, usual class: cytotoxic. AID 686971. actives 2% (n = 360,000). HT-1080 IDH1 knockdown viability, ATP luminescence, 48 h;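 note: potency is the fitted concentration of half-maximal effect; 0% = DMSO wells and -100% = cell-free medium wells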
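Cytotoxicity counter-line: IDH1KD HT-1080, 48 h, CellTiter-Glo. Curves classed by r2, magnitude and activity.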
DT40 TDP1 CPT: DT40-hTDP1 cell growth loss with CPT; chicken DT40 Tdp1-/-;hTDP1 cells + 20 nM CPT, ATP luminescence, 48 h; Potency, µM (doses to about 46.2 µM), for the others: top-dose activity change, negative = growth inhibition, hits mostly inhibitors; actives 12% (n = 420,000); AID 686979; note: potency is the fitted concentration of half-maximal effect; nearly all actives have a fitted effect of over 55% in size
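Chicken DT40 Tdp1-/- cells stably complemented with human TDP1 were seeded at 400 cells/well in medium containing 20 nM camptothecin, exposed to pin-transferred compounds, and grown at 37 °C for at least 48 hr. Viability was read as ATP luminescence.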
IL-1B inflam inh: inhibitors of inflammasome signaling (IL-1 beta secretion). actives 4.7% (n = 360,000). activity change, % at 57.5 µM. THP-1 LPS/ATP IL-1B secretion, AlphaLISA, 16 h; active compounds read low; in the data active = activity change below about -50%; inconclusive = mostly about -30% to -49%
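Secreted IL-1B measured by AlphaLISA bead assay after 16 h compound exposure of THP-1 cells; compounds (final up to 57.5 uM) added 1 h before LPS (250 ng/mL) and ATP (1.25 mM) stimulation; lower signal means less secretion.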
Numbers without * were called inactive; ? = inconclusive; / = no result shown. Unless noted, calls come from the whole dose curve; as a rule, active = well fitted curve in the direction sought with a large enough effect; inconclusive = small, poorly fitted or top-dose-only effect, or another doubt; inactive = no such curve, though single readings can be large; an effect the other way counts as inactive or inconclusive. Unless noted, % is set by controls: 0 for no effect and ±100 for the full control effect.

SMILES | DT40 TDP1 no CPT | HT1080NT lethal | HT1080 IDH1KD tx | DT40 TDP1 CPT | IL-1B inflam inh
O=C(NCC(c1cccnc1)N1CCc2ccccc21)c1cccc(Br)c1 (stereo unspecified) | 13µM* | / | / | ? | /
O=C(c1ccc(Cl)cc1)c1cnc2ccccn12 | -21.8% | -7.2% | -0.4% | -25.1% | 6.1
CC(=O)CCc1oc2ccc(NC(C)=O)cc2c1-c1ccc(C)o1 | -19.5% | -13.1% | -11.2% | -1.1% | -13.1
COc1ccc(CCNc2ccc(C(CC(N)=O)NC(=O)Cc3cccc4ccccc34)cc2[N+](=O)[O-])cc1 (stereo unspecified) | ? | -0.2% | 1.1% | 23.1µM* | -3.0
COc1ccc(C2c3cc(OC)c(OC)cc3CCN2S(C)(=O)=O)cc1OC (stereo unspecified) | 20.6µM* | -2.4% | -8.9% | 16.4µM* | 38.0
CCCCc1n[nH]c2c1/C(=N/O)CC(c1ccccc1)C2 (stereo unspecified) | ? | ? | ? | ? | -58.5*
COc1ccc(CNS(=O)(=O)c2c(C(=O)N3CCCCC3)c(C)n(C)c2C)cc1 | 2.1% | 2.8% | 5.9% | -4.2% | 1.7
COc1ccc2c(c1)-c1c(ssc1=S)C(C)(C)N2S(=O)(=O)c1ccc(C)cc1 | 5.17µM* | ? | 6.51µM* | 14.6µM* | 9.6
CC(C)COc1ccc(C(=O)N2C(=O)c3ccc(N)cc3C2=O)cc1 | -14.7% | 0.7% | 20.8% | -23.1% | 10.6
O=C(N/N=C/c1ccc(-c2ccc([N+](=O)[O-])cc2)o1)C(O)c1ccccc1 (stereo unspecified) | ? | -0.8% | -1.0% | ? | -248.5*
N#C/C(=C\c1ccco1)C(=O)NCc1ccccc1 | -10.2% | 0.4% | 1.1% | -4.2% | 0.0
Cc1ccc(C(=O)C2CCN(CC(=O)N3CCN(c4ccc(F)cc4)CC3)CC2)cc1 | 18.4µM* | -18.7% | -22.0% | ? | -55.5*
CC1(C)N=C(c2ccccc2)C(c2ccccc2)=N1 | ? | 0.5% | 4.2% | ? | -3.5
CCN1C(=O)/C(=C\C(=O)c2cccs2)c2cc(Br)ccc21 | 14.6µM* | -18.7% | -7.6% | 13µM* | -7.2
Cc1cccc([N+](=O)[O-])c1NC(=O)COC(=O)c1nc2nccc(C)n2n1 | 0.4% | 7.7% | 4.2% | -11.4% | 18.2
CCN(CC)c1ccc(C2Nc3cccc4cccc(c34)N2)cc1 | 16.4µM* | -13.3% | -6.0% | ? | -7.8
O=C(Cn1ncc(Cl)c(Cl)c1=O)N1CCOCC1 | 13µM* | 11.6µM* | 13µM* | ? | -99.0*
O=C1C[C@H]2C=CCc3cccc(c32)CN1Cc1ccc(Br)cc1 | 11.2µM* | / | / | ? | /
Cc1cc(OCCn2cc(/C(N)=N/O)c3ccccc32)ccc1Cl | ? | ? | ? | 25.9µM* | -13.8
CC(C)C[C@@H]1Cc2[nH][nH]c(=O)c2[C@H](C(C)C)O1 | -17.5% | -9.2% | ? | ? | 0.0
O=C(NCc1ccc(OC(F)(F)F)cc1)c1cccc2c1C(=O)c1ccc(N3CCCC3)cc1S2(=O)=O | 18.4µM* | ? | -0.9% | -25.2% | 20.0
Cc1ccc(S(=O)(=O)N2CCN(C(=O)CSC(=S)N3CCCC3)CC2)c(C)c1 | 3.26µM* | -6.6% | 0.3% | 5.17µM* | 5.5
CCCCCC(=O)NNC1CC(=O)N(c2ccccc2)C1=O (stereo unspecified) | -6.1% | 5.9% | 10.8% | 0.3% | 14.1
CN(C)CCCN(C(=O)c1ccc2c(c1)CCCC2)c1nc2c(F)cccc2s1 | 23.1µM* | -16.5% | 0.3% | 20.6µM* | -62.3*
O=C(Nc1nc(-c2cccnc2)cs1)c1ccc([N+](=O)[O-])cc1 | -27.9% | -11.9% | 9.9% | ? | -0.3
SMILES | DT40 TDP1 no CPT | HT1080NT lethal | HT1080 IDH1KD tx | DT40 TDP1 CPT | IL-1B inflam inh
Cc1ccc2cc(C3C(C#N)=C(N)Oc4c3ccc3cccnc43)c(=O)[nH]c2c1 (stereo unspecified) | ? | 11.2µM* | ? | ? | 88.8
CCCCCCCn1ccc(=N)cc1 | 0.517µM* | ? | ? | 0.517µM* | ?
COc1cccc(OC)c1C(=O)Oc1ccc2c(c1)O/C(=C\c1ccncc1)C2=O | 11.6µM* | 18.4µM* | ? | 18.4µM* | -100.7*
COc1cccc(C=C(C(C)=O)C(=O)c2ccccc2)c1 | 14.6µM* | ? | 16.4µM* | 20.6µM* | -113.4*
CC1CCc2c(sc3nnn(CC(=O)Nc4c(C(C)C)cccc4C(C)C)c(=O)c23)C1 (stereo unspecified) | 14.6µM* | / | / | ? | /
COc1ccc(CCNC(=O)C(=O)c2c[nH]c3ccccc23)cc1 | -15.9% | / | / | ? | /
CCCCNC(=O)C1(C)CCCCCN1Cc1cc2ccccc2o1 (stereo unspecified) | ? | ? | ? | 18.4µM* | -25.8
COCC(C)N1CCC(Oc2ccc(C(=O)N3CCCC3)cc2)CC1 (stereo unspecified) | 13.1% | 1.4% | -1.6% | 7.0% | 14.1
Cc1ccc(C)c(N2CCN(C(=O)c3ccccc3Br)CC2)c1 | 16.4µM* | -4.5% | -5.5% | 20.6µM* | ?
COc1ccccc1N1CCN(C(CNC(=O)c2ccc3c(c2)OCO3)c2cccnc2)CC1 (stereo unspecified) | ? | -10.8% | -17.7% | ? | 6.6
CN(CCc1ccccc1)C(=O)c1ccc(NC(=O)Cc2ccc(NC(=O)C3CCN(C(=O)C4CCCCC4)CC3)cc2)cc1 | 16.4µM* | -20.3% | ? | ? | 2.1
CCc1ccc(NC(=O)CSc2nnnn2-c2cccnc2)cc1 | -5.8% | 6.6% | 6.1% | -6.1% | 0.0
O=[N+]([O-])c1ccc(NCCCN2CCOCC2)c([N+](=O)[O-])c1 | -23.8% | -19.9% | -4.3% | 23.9% | -5.0
N=c1c(-c2nc3ccccc3[nH]2)cc(C(=O)c2ccco2)nn1-c1ccccc1 | 3.26µM* | -1.9% | -0.4% | 2.59µM* | 0.0
CCN1C(=O)/C(=C/c2ccc(C)s2)SC1=Nc1ccc(OC)cc1 | 9.2µM* | -13.4% | ? | 9.2µM* | -14.9
Cn1cnc2c(NCc3ccccc3)nc(Cl)nc21 | -15.7% | / | / | 1.0% | /
COc1ccc(NC(=O)N2CCc3ccccc3C2)c(OC)c1 | 4.4% | ? | 25.9% | -0.1% | 32.7
Cc1ccc(NC(=O)CN2C(=O)NC(C)(c3ccc(Cl)cc3)C2=O)cc1S(=O)(=O)N1CCOCC1 (stereo unspecified) | 18.4µM* | ? | 13µM* | 20.6µM* | -5.1
O=C(C1CCCN(S(=O)(=O)c2ccc(Br)s2)C1)N1CCN(c2cccc(Cl)c2)CC1 (stereo unspecified) | 20.6µM* | / | / | 16.4µM* | /
CCOCCCn1c(=N)c(C(=O)NCc2ccccc2)cc2c(=O)n3ccccc3nc21 | ? | / | / | -19.1% | /
O=C1CCSc2c1ccc1ccccc21 | -0.8% | 0.8% | 1.4% | -11.9% | 11.8
CN1CCN(S(=O)(=O)c2ccc(Cc3ccc(S(=O)(=O)N4CCN(C)CC4)cc3)cc2)CC1 | ? | -19.1% | -23.1% | ? | 1.5
